Binding signal data for 22 molecules are collected here from article PMC12136788.

To fix the notation:
B1: chr11:46542767:46542868:-|CDS|ENSG00000110497|msi1|total|mutant (ssRNA)
RNA: GGGAGUUCUACAGUCCGACGAUCAACACGCUCCGCAACCUCAGUCUGGGUCCUACCCGCCGCUCUUUGGGAGGGCCUCUGUCCCGCCACCCUUCCCGGUAUCACCGAGAAACCGCUCCUGGGUUGACAGGAUCUGAGUGGACCCAACAGAGGAUUGAGCAUCA
B2: chrX:21994482:21994713:+|3pUTR|ENSG00000102172|msi1|total|mutant (ssRNA)
RNA: GGGAGUUCUACAGUCCGACGAUCCAGCUGAAGGAUGGUCCGACAGCACAGCGAAGACUGCUAAAUGCACUGACCCCCCCCAUCCGAAUGUGAUUUUUGUUCCUUUUUAUUUCUCUGUGGGCUUUUGUUUUUGUUUUUGUUUUGCAACAGAGGAUUGAGCAUCA
B3: chr19:41261474:41261596:+|3pUTR|ENSG00000167601|msi1|total|mutant (ssRNA)
RNA: GGGAGUUCUACAGUCCGACGAUCUCUAAAGGUCCACAGGUCCCGACUAUCCGGUGCAAUUUCAAGGUUCUAACCCUAUACUGCCGUAUUCUUUGGGGUGCCCCUCUCCUUCUCCGCUAUCAUUGCUUCCUCCUCCCCAACUGUCAACAGAGGAUUGAGCAUCA
B4: ENSG00000198589:be:win_4151|CDS|ENSG00000198589|bound_else_gene|NA|bound_elsewhere_windowed (ssRNA)
RNA: GGGAGUUCUACAGUCCGACGAUCCGGCUACACAUGAACUGGAAAAUAUUGAACCUACUCAAGGCCUUUCAAUAGAAGCCUCUGUGACAUUUUUGCAGAGGCUAAUUAGCCUUGUGGAUGUGCUUAUAUUUGCAAGUUCUCUUGCAACAGAGGAUUGAGCAUCA
B5: ENSG00000198589:be:win_9651|3pUTR|ENSG00000198589|bound_else_gene|NA|bound_elsewhere_windowed (ssRNA)
RNA: GGGAGUUCUACAGUCCGACGAUCCUUCAAGUGGUCCCUCUUUUUUUCCUACACACUCAGCUCUUCUCUAAAAGCAAGGAUUUGGAAUGAACAAUUCAGUUUGACAGAAAAAGCUGAAUAAAAUGGCAUCUGUAAUUGAAUUGUCAACAGAGGAUUGAGCAUCA
B6: chr13:20822168:20822271:-|CDS|ENSG00000132953|unk|total|mutant (ssRNA)
RNA: GGGAGUUCUACAGUCCGACGAUCUCGAAAAAUCAGAGAAGAUUCAGAUAUGGCACAAGAUUCUCUGCAGUGCCUUGCCCAGUCCGCUUCUCUUCAUGGACCCAUCUUCCCAGAUGAAGGAUCACAAGUUGAUUAUCCCGCACACAACAGAGGAUUGAGCAUCA
B7: chr19:34469546:34469571:+|3pUTR|ENSG00000126261|msi1_unk|FALSE|overlapping (ssRNA)
RNA: GGGAGUUCUACAGUCCGACGAUCGUUGCCUUUUUAAUGUAAAUACCCGUAGGUAUCAUUAAUAGUUUCAAAAUAUUGUGGUUUAGUAAAGUUGAUACCUGGUUAUAAAUAUUAUGCCUUUAUUUUUGGCUAGAAGAAGAAUUACAACAGAGGAUUGAGCAUCA
B8: chr1:232398519:232398625:-|3pUTR|ENSG00000116991|unk|total|mutant (ssRNA)
RNA: GGGAGUUCUACAGUCCGACGAUCACAGCCGUUUUAUUUCCACAGCCACAUUACCACCGCAAUAAGAAAGGAGGCACCGUACACCGUUGGAAAAGCUUUGUGGGGGGAUUAAAAAAAAAAAAAAGCACUGUUGUGUUUAACACUCAACAGAGGAUUGAGCAUCA
B9: chr19:34469546:34469571:+|3pUTR|ENSG00000126261|msi1_unk|total|mutant (ssRNA)
RNA: B7 RNA with U49C, A50C, U62C, A63C, U83C, A84C, U130C, A131C
B10: ENSG00000198589:be:win_801|CDS|ENSG00000198589|bound_else_gene|NA|bound_elsewhere_windowed (ssRNA)
RNA: GGGAGUUCUACAGUCCGACGAUCUCAUUUUGUUGGAGGCUGUUUGAUUGUAACAUCAAUAAAGUCAAAAGGAAAAGGCUUUCAACACUGUGUGAAAUUUGAUUUCAAGCCACAAAAGUGGUAUAUGGUUACCAUAGUACACAUCAACAGAGGAUUGAGCAUCA
B11: chr4:65323451:65323552:-|3pUTR|ENSG00000145242|msi1|FALSE|unique (ssRNA)
RNA: GGGAGUUCUACAGUCCGACGAUCAUCAAGAAAAAGUACAAUACAGGGUGUAUAUUUAUUUUUUGUGUUAUAAAGUUUACUUUUAGUUGCUCUUCUAGAGAUUAUUAGGUAAUAAAUGUGUAUAUACUGUAUAAUUUGCAAUAUCAACAGAGGAUUGAGCAUCA
B12: chr18:68676332:68676434:-|3pUTR|ENSG00000166479|msi1_unk|FALSE|overlapping (ssRNA)
RNA: GGGAGUUCUACAGUCCGACGAUCAUCAAGAUUAUGAGGUUAAAAAUAAUGUGGUUUUAUAUAGCAUAGUGGUUUUAUUUUGUUAGUUAUUUUUAAAGGAGAAGAAAUGUUACUUUUUAACUUUAUACUCAGUUGCAUUAUCAUCAACAGAGGAUUGAGCAUCA
B13: chr1:232398519:232398625:-|3pUTR|ENSG00000116991|unk|FALSE|unique (ssRNA)
RNA: B8 RNA with C28U, C29A, C56U, C57A, C76U, C77A, C83U, C84A
B14: ENSG00000136451:be:win_3251|3pUTR|ENSG00000136451|bound_else_gene|NA|bound_elsewhere_windowed (ssRNA)
RNA: GGGAGUUCUACAGUCCGACGAUCCUUAGUGUAAAAUAAUUUUAUAAAUGAUCUUUUGUACUUUAGGACAUUAAAUUGUACAACUUUUGUAUAUAUAAAAGCUUAGGAACUUUCUGUUUAGCAGGAAGGCAACACAUUCCUACACAACAGAGGAUUGAGCAUCA
B15: chr20:1375301:1375603:-|CDS|ENSG00000088832|control|control|control (ssRNA)
RNA: GGGAGUUCUACAGUCCGACGAUCGGUAUGCUCUCUCAUUUGUUUUGUUUUGCUUUCUAGUAUUUACCUUUUAUAUUUUUUUAUAGGUGGCAUAUUUAUACGGUUCAAAAAUAAAAAAAGUGAAAAGUCUCACCCUCAUGCCAUCAACAGAGGAUUGAGCAUCA
B16: ENSG00000136451:be:win_3151|3pUTR|ENSG00000136451|bound_else_gene|NA|bound_elsewhere_windowed (ssRNA)
RNA: GGGAGUUCUACAGUCCGACGAUCUGAGACAGACUUCCUACAUCAGGGACAGGUAUCUGUGUGUCAUUAUACAAAACAGUUCUAGGGGGUUGAACUACAUAGUAAAAAAAUAAAAUAAAUAGUACUUAGUGUAAAAUAAUUUUACAACAGAGGAUUGAGCAUCA
B17: chr18:68676332:68676434:-|3pUTR|ENSG00000166479|msi1_unk|total|mutant (ssRNA)
RNA: B12 RNA with U61C, A62C, U66C, A67C, U83C, A84C
B18: ENSG00000136451:be:win_3201|3pUTR|ENSG00000136451|bound_else_gene|NA|bound_elsewhere_windowed (ssRNA)
RNA: GGGAGUUCUACAGUCCGACGAUCAACAGUUCUAGGGGGUUGAACUACAUAGUAAAAAAAUAAAAUAAAUAGUACUUAGUGUAAAAUAAUUUUAUAAAUGAUCUUUUGUACUUUAGGACAUUAAAUUGUACAACUUUUGUAUAUCAACAGAGGAUUGAGCAUCA
B19: chr16:46660370:46660459:-|3pUTR|ENSG00000069329|msi1_unk|total|mutant (ssRNA)
RNA: GGGAGUUCUACAGUCCGACGAUCAAAAGGAAACCGCUCACCAUACUCCUUUCCAUGUACAUCCAGUGAGGGUUUUAUUACGCCCGGUUUCCCUUCCACCGAUUGUGCCUUUCAGAAAUGCUGAGGCCGGUUUCCCAUUUCUUACAACAGAGGAUUGAGCAUCA
B20: chr8:48920054:48920155:-|CDS|ENSG00000019549|unk|FALSE|unique (ssRNA)
RNA: GGGAGUUCUACAGUCCGACGAUCACCUAUUCAACUUUUUCUGGGCUGGCCAAACAUAAGCAGCUGCACUGCGAUGCCCAGUCUAGAAAAUCUUUCAGCUGUAAAUACUGUGACAAGGAAUAUGUGAGCCUGGGCGCCCUGAAGCAACAGAGGAUUGAGCAUCA
B21: ENSG00000136451:be:win_351|CDS|ENSG00000136451|bound_else_gene|NA|bound_elsewhere_windowed (ssRNA)
RNA: GGGAGUUCUACAGUCCGACGAUCUACCAUCGCUGGGGACAGCAGCCGAACUUCGUUGGUCUCGACCAUUGCAGGCAUCUUGUCAACAGUCACUACAUCUUCCUCGGGCACCAACCCCAGUAGCAGUGCCAGCACCACAGCUAUCAACAGAGGAUUGAGCAUCA
B22: chr8:103427116:103427218:+|CDS|ENSG00000164934|unk|total|mutant (ssRNA)
RNA: GGGAGUUCUACAGUCCGACGAUCGUAUACUGGGAUUGAUCAUCACUGGAAAGAAGCUGUUUUUGCCACAUGUGGACAGCAAGCCGACAUUUGGGAUGAACAAAGAACUAAUCCUAUAUGUUCAAUGACCUGGGGAUUUGACAGCAACAGAGGAUUGAGCAUCA

Substitutions are numbered along the chain they refer to. Whole data set: some 5,800 sequences, median “enrichment r” near 0.54, cut for the highest 2% near 16. The sample as a whole holds a higher share of the highest values than the screen did.

For the experiment, the target named is MSI1 full-length (mouse, UniProt Q61474 1-362). The experiment in a line: nsRBNS (natural sequence RNA bind-n-seq); RBNS binding buffer (assumed for nsRBNS): 25 mM Tris pH 7.5, 150 mM KCl, 3 mM MgCl2, 0.01% Triton X-100, 500 ug/ml BSA, 20 U/ml SUPERase-In, 4 C; UNK is unkempt and MSI1 is Musashi-1; names of the RNAs are library labels; protein concentration not given here; high values mean tight binding.
Chain of MSI1 full-length (Q61474 whole entry): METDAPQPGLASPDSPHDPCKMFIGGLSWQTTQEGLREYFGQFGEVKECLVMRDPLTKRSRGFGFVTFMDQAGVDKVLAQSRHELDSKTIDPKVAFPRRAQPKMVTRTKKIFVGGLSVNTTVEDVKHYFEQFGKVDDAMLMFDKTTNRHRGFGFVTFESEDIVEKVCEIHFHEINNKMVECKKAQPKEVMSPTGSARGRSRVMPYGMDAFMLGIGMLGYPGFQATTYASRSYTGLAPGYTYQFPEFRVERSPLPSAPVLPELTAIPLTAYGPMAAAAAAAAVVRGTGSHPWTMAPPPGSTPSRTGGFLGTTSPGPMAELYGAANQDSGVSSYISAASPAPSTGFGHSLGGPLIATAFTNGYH
On to B1, for which the binding signal is 0.529 enrichment R.
To B2 belongs 0.697 enrichment R; to B3, 0.848 enrichment R.
To B4 belongs 0.181 enrichment R; to B5, 0.318 enrichment R; to B6, 0.303 enrichment R.
To B7 belongs 35.8 enrichment R; to B8, 0.46 enrichment R; to B9, 1.89 enrichment R.
In the case of B10, the binding signal was determined as 0.264 enrichment R.
To B11 belongs 11.9 enrichment R; to B12, 69.1 enrichment R; to B13, 18.4 enrichment R.
Consider B14, for which the binding signal is 10.7 enrichment R.
To B15 belongs 2.12 enrichment R.
To B16 belongs 15.5 enrichment R; to B17, 0.295 enrichment R.
To B18 belongs 23.1 enrichment R; to B19, 0.39 enrichment R.
Molecule B20 yielded a binding signal of 0.478 enrichment R.
To B21 belongs 0.413 enrichment R; to B22, 0.362 enrichment R.
